According to PubChem BioAssay AID2620 (National Center for Advancing Translational Sciences (NCATS), 2010):
Results filed as inconclusive are left out. Calls of active or inactive are those of the source. The call rests on the fitted dose curve; in most records, active means well fitted curve in the direction sought with a large enough effect; inconclusive means small, poorly fitted or top-dose-only effect, or another doubt; inactive means no such curve, though single readings can be large or run the other way.

Target: Pyruvate kinase PKM (Homo sapiens) (UniProt P14618)
Test: Secondary LDH Assay for Activators of Human Pyruvate Kinase M1 Isoform: for Probe SAR
Procedure, shortened: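 10 nM hPK-M1 coupled to 1 uM LDH, with 0.1 mM PEP, 4.0 mM ADP, 0.2 mM NADH, 50 mM Tris pH 8.0, 200 mM KCl, 15 mM MgCl2 (final). NADH fluorescence depletion followed kinetically 3-6 min; initial rates normalized to uninhibited controls.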

Pyruvate kinase PKM (Homo sapiens), sequence (P14618 whole entry, looked up, canonical isoform): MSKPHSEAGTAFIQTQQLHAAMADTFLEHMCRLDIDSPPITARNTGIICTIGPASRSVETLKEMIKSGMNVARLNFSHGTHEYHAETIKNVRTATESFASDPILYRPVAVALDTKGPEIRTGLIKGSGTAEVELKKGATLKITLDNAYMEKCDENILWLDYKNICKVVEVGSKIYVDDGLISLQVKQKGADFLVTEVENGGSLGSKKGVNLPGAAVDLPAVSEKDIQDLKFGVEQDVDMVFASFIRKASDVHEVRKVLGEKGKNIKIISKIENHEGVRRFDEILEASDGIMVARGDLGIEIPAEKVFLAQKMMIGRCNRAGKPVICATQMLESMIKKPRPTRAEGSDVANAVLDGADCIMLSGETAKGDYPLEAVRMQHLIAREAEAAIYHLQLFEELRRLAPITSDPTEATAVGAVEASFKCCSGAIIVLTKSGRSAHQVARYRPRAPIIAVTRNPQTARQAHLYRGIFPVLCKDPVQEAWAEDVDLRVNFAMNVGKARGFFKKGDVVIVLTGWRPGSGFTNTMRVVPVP

| SMILES | outcome |
| --- | --- |
| Cc1ccc(NS(=O)(=O)c2cccc(C(=O)O)c2)cc1C | inactive |
| Cc1c(Cl)cccc1NS(=O)(=O)c1cc2c(cc1F)NC(=O)CC2 | inactive |
| CN(C)c1cccc(S(=O)(=O)N2CCN(S(=O)(=O)c3ccc4c(c3)OCCO4)CC2)c1 | inactive |
| O=C1c2ccccc2C(=O)N1c1nccs1 | inactive |
| Cc1ccc(NS(=O)(=O)c2ccc(-c3ccccc3)cc2)cc1C | inactive |
| CC(C)Nc1cccc(S(=O)(=O)N2CCCN(S(=O)(=O)c3ccc4c(c3)OCCO4)CC2)c1 | inactive |
| Cc1ccc(NS(=O)(=O)c2ccc(Cl)cc2)cc1C | inactive |
| N#Cc1ccc(NS(=O)(=O)c2ccc3c(c2)CCC(=O)N3)cc1 | inactive |
| Cc1ccc(NS(=O)(=O)c2cc3c(cc2/C=C/c2ccccc2)NC(=O)CO3)cc1C | inactive |
| O=C1CCc2cc(S(=O)(=O)Nc3ccc4ccccc4c3)ccc2N1 | inactive |
